Laboratory results as given in PubChem BioAssay AID463173 (ICCB-Longwood Screening Facility, Harvard Medical School, 2010).
Among all 52,000 compounds or so, about 4,300 (8.3%) were called active. The sample as a whole holds a higher share of actives than the screen did. A number with no mark means an inactive call. No stated cut-off is given here; in the data, active means survival mostly below about 52% (no sharp cut-off); inactive means mostly above about 56%.

System: DeltatarO mutant
Assay: S. aureus survival, RN4220 and DeltatarO strains – OD600, teichoic acid synthesis inhibitors, primary screen (AID 463173)
Details: S. aureus RN4220 wild type/DeltatarO growth, OD600, 18 h, stronger effect = lower value, screened at 18.75 µg/mL (by protocol)

Compared with `COc1ccc(-n2c(=O)[nH]c3cc(C(=O)NCCc4ccccc4)ccc3c2=O)cc1OC`, `COc1ccc(CCN2C(=O)N(c3ccc(F)cc3)C(=O)C2CC(=O)Nc2ccccc2)cc1OC` (stereo not drawn) is lower in survival: 94% for the first, 76% for the second.

Compared with `COc1ccccc1NC(=O)Cn1c(=O)n(-c2ccc(C)cc2)c(=O)c2ccc(C(=O)NCc3ccco3)cc21`, `CCC(C)NC(=O)Cn1c(=O)n(Cc2ccc(C(=O)NCc3ccccc3OC)cc2)c(=O)c2ccccc21` (stereo not drawn) is higher in survival: 79% for the first, 84% for the second.

Going from `Cc1ccc(N2CCN(C(=O)Cn3ncc4c([nH]c5ccc(C)cc54)c3=O)CC2)c(C)c1` to `Cc1ccc2oc(=O)c3cnn(CC(=O)N4CCN(c5ccc(F)cc5)CC4)c3c2c1`, the survival rises from 94% to 106%.

Going from `COc1ccc(NC(=O)C2=C(C)Nc3ncnn3C2c2ccccn2)cc1` (stereo not drawn) to `CC1=C(C(=O)Nc2cccc(C(F)(F)F)c2)C(c2ccccn2)n2ncnc2N1` (stereo not drawn), the survival rises from 81% to 102%.

Going from `Cc1ccc(S(=O)(=O)N2C(=O)CCC2C(=O)NCc2ccco2)cc1` (stereo not drawn) to `Cc1ccc(CNC(=O)CCSCc2ccccc2F)cc1`, the survival rises from 77% to 78%.

First: Cc1ccc2c(CC(=O)N3CCN(c4cccc(Cl)c4)CC3)coc2c1
Second: CC(=O)c1ccc(N2CCN(C(=O)NCc3noc4ccc(C)cc34)CC2)cc1
The survival of the first is higher: 75% for the first, 45% for the second.

First: CCN(CC)CC(=O)Oc1ccc(NC2=NS(=O)(=O)c3ccccc32)cc1
Second: COc1ccccc1C(=O)Nc1ccc(OCc2cc(=O)n3cccc(C)c3n2)cc1
The survival of the first is higher: 96% for the first, 94% for the second.

First: CC1CCCN(C(=O)CCS(=O)(=O)c2cc3c(cc2Cl)NC(=O)CO3)C1 (stereo not drawn)
Second: Cn1cnc(S(=O)(=O)N2CCCC(C(=O)NCc3ccccc3Cl)C2)c1 (stereo not drawn)
The survival of the first is lower: 84% for the first, 99% for the second.

Going from `CCCC(=O)NCCc1ccc(F)cc1` to `Cc1ccc(CCNC(=O)CCSCc2ccc(Cl)cc2)cc1`, the survival falls from 119% to 82%.

`COC(=O)c1cc2occc2n1CC(=O)Nc1cccc(SC)c1` and `Cc1ccc(NC(=O)Nc2nnc(SCC(=O)Nc3ccc(F)cc3F)s2)cc1` are the same in survival: 102% for the first, 102% for the second.

First: CC(C)CNCC(=O)N(C1CCCCC1)C1CCCCC1
Second: O=C(NC1CCN(CC(=O)N2CCOCC2)CC1)C1CCCCC1
The survival of the first is higher: 116% for the first, 95% for the second.

Going from `Cc1ccc(-c2cc(C(=O)NCc3cnn(C)c3)c3cc(Br)ccc3n2)cc1` to `COc1ccc(-c2cc(C(=O)NCc3ccc(C)cc3)c3cc(C(C)C)ccc3n2)cc1`, the survival rises from 51% to 76%.

Going from `CCn1cc(CNC(=O)c2cc(-c3ccc(C)c(C)c3)nc3ccccc23)c(C)n1` to `Cc1ccc(-c2cc(C(=O)NCc3ccccc3Cl)c3ccccc3n2)cc1C`, the survival falls from 123% to 68%.

`N#CCN(CC#N)C(=O)c1cc(-c2ccccc2)nc2ccccc12` and `CCOc1ccc(-c2cc(C(=O)NCc3ccccc3Cl)c3ccccc3n2)cc1` are the same in survival: 89% for the first, 89% for the second.

Going from `Cc1nn(C)cc1CN(C)C(=O)c1cc(-c2ccccc2)nc2ccc(Br)cc12` to `Cc1ccc(CNC(=O)c2cc(-c3ccc(C)c(C)c3)nc3ccccc23)cc1`, the survival rises from 67% to 74%.

Compared with `CC(C)N(C(=O)CSc1nnc(CSc2ncccn2)n1C)C(C)C`, `Cc1ccccc1NC(=O)CSc1cn(CC(=O)N(C(C)C)C(C)C)c2ccccc12` is lower in survival: 58% for the first, 54% for the second.

Going from `CCOC(=O)c1ccc(NC(=O)Cc2ccc(-n3c(CC)nc4cccnc43)cc2)cc1` to `CCc1nn2c(=O)cc(COC(=O)c3ccc(NC(=O)CCc4ccccc4)cc3)nc2s1`, the survival rises from 68% to 99%.

Going from `Cc1ccccc1Cn1c(=O)n(Cc2ccc3c(c2)OCO3)c(=O)c2oc3ccccc3c21` to `COc1ccc(-n2cc(-c3ccc4c(c3)OCO4)n(CC(=O)Nc3cc(Cl)ccc3C)c2=O)cc1`, the survival falls from 110% to 73%.

First: C/C=N/NC(=O)c1ccccc1
Second: O=c1ccnc(NCCc2ccccc2)[nH]1
The survival of the first is lower: 93% for the first, 104% for the second.

First: O=C(NC1CCCCC1)c1ccc2c(c1)N(Cc1cccc(F)c1)C(=O)c1ccccc1S2
Second: O=C(NCc1ccco1)c1ccc2c(c1)N(Cc1ccc(Cl)cc1)C(=O)c1ccccc1S2
The survival of the first is higher: 88% for the first, 71% for the second.

Going from `Cn1cnc(S(=O)(=O)N2CCC(C(=O)Nc3ccc(C#N)cc3)CC2)c1` to `O=C(Nc1cccc(F)c1)C1CCN(S(=O)(=O)c2ccc3[nH]c4c(c3c2)CCCCC4)CC1`, the survival falls from 107% to 89%.

First: CC(C)(C)c1nn(-c2ccccc2)c2[nH]c(=O)c(CNc3ccc4c(c3)OCO4)cc12
Second: COc1ccc(OC)c(NC(=O)C(C)n2nc(C)c3c(C)n(-c4ccccc4)nc3c2=O)c1 (stereo not drawn)
The survival of the first is lower: 86% for the first, 93% for the second.

First: CCOC(=O)c1ccc(N2C(=O)c3[nH]nc(-c4ccccc4)c3C2c2cccs2)cc1 (stereo not drawn)
Second: CCOC(=O)c1cc2c(=O)n3ccccc3nc2n(Cc2ccco2)c1=NC(=O)c1ccccc1Br
The survival of the first is higher: 123% for the first, 71% for the second.

Compared with `CCOC(=O)c1cc2c(=O)n3ccccc3nc2n(CC(C)C)c1=NC(=O)COc1ccc(Cl)cc1`, `CCN(C(=O)c1cccn(Cc2cccc(Cl)c2)c1=O)c1ccccc1` is lower in survival: 136% for the first, 80% for the second.

Compared with `O=C1CSC(=S)N1C1CCS(=O)(=O)C1` (stereo not drawn), `O=C1/C(=C\c2cccnc2)SC(=S)N1C1CCS(=O)(=O)C1` (stereo not drawn) is lower in survival: 97% for the first, 93% for the second.

Compared with `O=C(c1ccc2c(c1)N(Cc1ccc(F)cc1)C(=O)c1ccccc1S2(=O)=O)N1CCN(Cc2ccccc2)CC1`, `Cc1ccccc1CSCc1ccc(C(=O)NCCc2ccccc2)o1` is higher in survival: 72% for the first, 83% for the second.

First: O=C(CCSCc1ccccc1Cl)NCCc1ccccc1
Second: COc1ccc(CCNC(=O)CCSCc2ccccc2Cl)cc1OC
The survival of the first is lower: 71% for the first, 76% for the second.

Going from `CCc1ccc(CNC(=O)CCSCc2ccccc2F)cc1` to `O=C(CCSCc1ccc(Cl)cc1)NCc1ccc(F)cc1Cl`, the survival falls from 96% to 88%.

First: O=C(CCSCc1cccc(Cl)c1)NCCc1ccc(Cl)cc1
Second: O=C(CCSCc1cccc(Cl)c1)NCc1ccc(F)cc1Cl
The survival of the first is lower: 76% for the first, 102% for the second.

Compared with `Cc1ccc(CCNC(=O)c2ccc(CSCc3ccccc3Cl)o2)cc1`, `O=C(NCc1ccccc1Cl)c1ccc(CSCc2ccccc2Cl)o1` is higher in survival: 87% for the first, 93% for the second.

First: CC(C)Cc1cc(C(=O)O)nc(=O)[nH]1
Second: CCCn1c2ccccc2c2cnn(CC(=O)NC(C)CC)c(=O)c21 (stereo not drawn)
The survival of the first is higher: 105% for the first, 72% for the second.

First: CC(=O)c1ccc(NC(=O)COCc2cc(-c3ccc(F)cc3)on2)cc1
Second: COc1cc(C(=O)NCC(c2cccs2)S(=O)(=O)c2ccc(F)cc2)cc(OC)c1OC (stereo not drawn)
The survival of the first is lower: 102% for the first, 104% for the second.

Going from `CN1CCN(C(=O)C23CC4CC(CC(C4)C2)C3)CC1` to `Fc1ccccc1N1CCN(c2ncc3c(n2)CCN(Cc2ccc(Br)s2)C3)CC1`, the survival falls from 111% to 66%.

Compared with `CCOc1ccc(S(=O)(=O)Nc2ccc(OC)c(Cl)c2)c2cccnc12`, `Cc1nc(N)c(S(=O)(=O)c2ccccc2)c(Nc2ccc(Br)cc2)n1` is higher in survival: 70% for the first, 87% for the second.

First: Cc1ccccc1CNC(=O)CCSCc1cnn(-c2ccccc2)c1-n1cccc1
Second: O=C(CCSCc1cnn(-c2ccccc2)c1-n1cccc1)NCc1ccccc1F
The survival of the first is higher: 64% for the first, 61% for the second.

First: O=C(NCc1ccc(F)cc1Cl)c1ccc(CSCc2ccccc2Cl)o1
Second: Nc1nc(N)c(S(=O)(=O)c2ccccc2)c(Nc2ccccc2)n1
The survival of the first is lower: 54% for the first, 69% for the second.

First: O=C1c2ccccc2C(=O)C1(O)N1CCOCC1
Second: Cc1c(CN2CCOCC2)c(=O)n(-c2ccccc2)n1C
The survival of the first is lower: 85% for the first, 87% for the second.

With `COc1ccc(OCC2c3cc(OC)c(OC)cc3CCN2C(=O)c2c(F)cccc2F)cc1` (stereo not drawn) the survival was 112%.

For `Cc1ccc2onc(CC(=O)N3CCN(c4ccc(F)cc4)CC3)c2c1`, the survival was 41% (active).
With `CCn1cc(CNC(=O)c2cc(-c3ccc(C)cc3)nc3ccc(Br)cc23)c(C)n1` the survival was 40% (active).
With `Cc1ccc(-c2cc(C(=O)NCc3cnn(C)c3C)c3ccccc3n2)cc1C` the survival was 49% (active).
`Cc1c(CN(C)C(=O)c2cc(-c3ccccc3)nc3ccc(Br)cc23)cnn1C` was tested, and the survival was 30% (active).
For `Cc1ccc(-c2cc(C(=O)NCc3cnn(C)c3C)c3cc(Br)ccc3n2)cc1`, the survival was 36% (active).
`CCOC(=O)c1cc2c(=O)n3ccccc3nc2n(Cc2ccco2)c1=NC(=O)c1ccc(OC)cc1` was tested, and the survival was 34% (active).
`CCOC(=O)c1cc2c(=O)n3ccccc3nc2n(Cc2ccco2)c1=NC(=O)c1ccc(OCC)cc1` was tested, and the survival was 37% (active).
For `CCOC(=O)c1cc2c(=O)n3ccccc3nc2n(Cc2ccco2)c1=NC(=O)c1ccccc1OC`, the survival was 28% (active).
In the case of `O=C1/C(=C/C2=Cc3ccccc3OC2)SC(=S)N1C1CCS(=O)(=O)C1` (stereo not drawn), the survival is reported as 44% (active).
With `Cc1ccc(CCNC(=O)c2ccc(CSCc3ccccc3C)o2)cc1` the survival was 32% (active).
For `Cc1ccc(CCNC(=O)CCSCc2ccccc2F)cc1`, the survival was -4% (active).
In the case of `O=C(CCSCc1ccc(Cl)cc1)NCCc1ccccc1`, the survival is reported as -5% (active).
`Cc1ccc(CCNC(=O)CCSCc2ccccc2Cl)cc1` was tested, and the survival was 20% (active).
`O=C(CCSCc1ccccc1Cl)NCc1ccc(F)cc1Cl` was tested, and the survival was 8% (active).
With `O=C(CCSCc1cnn(-c2ccccc2)c1-n1cccc1)NCc1ccccc1Cl` the survival was 54% (active).
`O=C(NCc1ccccc1Cl)c1ccc(CSCc2cccc(F)c2)o1` was tested, and the survival was 17% (active).
With `Nc1nc(N)c(S(=O)(=O)c2ccccc2)c(Nc2ccc(Br)cc2)n1` the survival was 44% (active).
`CC1(N2CCOCC2)CC(=O)N(c2ccccc2)O1` (stereo not drawn) was tested, and the survival was 62% (active).
